PubChem BioAssay (Tox21)
Records with an inconclusive call do not appear. Entries that show only a call come without a potency. The source made the active and inactive calls. Unless noted, the call rests on the fitted dose curve; in most records, active means well fitted curve in the direction sought with a large enough effect in the repeat runs; inconclusive means weak or mixed curves; inactive means no such curve, though single readings can be large; an effect the other way counts as inactive or inconclusive.

Assays:
[1] = qHTS assay to identify small molecule agonists of the sonic hedgehog signaling (Shh) pathway (AID 1259368; calls by dose curve;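 further: NIH/3T3-derived 3T3Gli1-Luc cells carrying a stable Gli1-driven firefly luciferase reporter; series mostly up to about 92 µM; nearly all actives have a fitted effect of over 15% in size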)
In short: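 Quantitative high-throughput format using a Gli1-driven firefly luciferase reporter line derived from NIH/3T3 cells. After a 24 hr compound treatment at 37 C and 5% CO2, luminescence reported Gli1 response element activity.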

[2] = qHTS assay to identify small molecule agonists of the androgen receptor (AR) signaling pathway in the presence of an antagonist - cell viability counter screen (AID 1259379); further: nearly all actives have a fitted effect of over 25% in size; further: potency means the concentration at half of the fitted maximal effect
In short: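 Nilutamide-containing (3.0uM final) MDA-kb2 cultures, 3,000 cells/well, were treated with compounds across 15 concentrations. After 16 hr at 37C with no CO2, cell viability was determined by CellTiter-Fluor fluorescence in the luciferase assay wells.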

[3] = qHTS assay to identify small molecule agonists of the estrogen receptor beta (ER-beta) signaling pathway - cell viability counter screen (AID 1259380); further: nearly all actives have a fitted effect of over 30% in size; further: potency means the concentration at half of the fitted maximal effect
In short: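 Steps: plate ER-beta-UAS-bla HEK293T cells, rest 6 hr; add compounds in DMSO; incubate 16 hr at 37C, 5% CO2; add FRET substrate 2 hr; add CellTiter-Glo, wait 30 min at room temperature; read luminescence.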

[4] = qHTS assay to identify small molecule antagonists of the estrogen receptor beta (ER-beta) signaling pathway - cell viability counter screen (AID 1259382); further: nearly all actives have a fitted effect of over 55% in size; further: potency means the concentration at half of the fitted maximal effect
In short: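 Viability is scored by CellTiter-Glo luminescence (30 min, room temperature) in ER-beta-UAS-bla HEK293T wells already read for reporter fluorescence. Compound exposure lasts 16 hr at 37C alongside 1nM 17-beta-estradiol in charcoal-stripped serum medium.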

[5] = qHTS assay to identify small molecule agonists or antagonists of the thyroid stimulating hormone receptor (TSHR) signaling pathway - wild type cell line counter screen (AID 1259384; calls by dose curve)
In short: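 Wild-type HEK293 cells were plated 18 h at 37 C/5% CO2, pin-dosed with compound plus Ro20-1724 medium, held 30 min at room temperature, then given cAMP-d2 and anti-cAMP-cryptate; fluorescence was read after 1 h. Fifteen concentrations, triplicate.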

[6] = molecular target: Thyrotropin receptor (Homo sapiens) (UniProt P16473); assay: qHTS assay to identify small molecule antagonists of the thyroid stimulating hormone receptor (TSHR) signaling pathway (AID 1259385; calls by dose curve; further: nearly all actives have a fitted effect of over 20% in size)
Sequence of Thyrotropin receptor (Homo sapiens) (P16473 whole entry, looked up): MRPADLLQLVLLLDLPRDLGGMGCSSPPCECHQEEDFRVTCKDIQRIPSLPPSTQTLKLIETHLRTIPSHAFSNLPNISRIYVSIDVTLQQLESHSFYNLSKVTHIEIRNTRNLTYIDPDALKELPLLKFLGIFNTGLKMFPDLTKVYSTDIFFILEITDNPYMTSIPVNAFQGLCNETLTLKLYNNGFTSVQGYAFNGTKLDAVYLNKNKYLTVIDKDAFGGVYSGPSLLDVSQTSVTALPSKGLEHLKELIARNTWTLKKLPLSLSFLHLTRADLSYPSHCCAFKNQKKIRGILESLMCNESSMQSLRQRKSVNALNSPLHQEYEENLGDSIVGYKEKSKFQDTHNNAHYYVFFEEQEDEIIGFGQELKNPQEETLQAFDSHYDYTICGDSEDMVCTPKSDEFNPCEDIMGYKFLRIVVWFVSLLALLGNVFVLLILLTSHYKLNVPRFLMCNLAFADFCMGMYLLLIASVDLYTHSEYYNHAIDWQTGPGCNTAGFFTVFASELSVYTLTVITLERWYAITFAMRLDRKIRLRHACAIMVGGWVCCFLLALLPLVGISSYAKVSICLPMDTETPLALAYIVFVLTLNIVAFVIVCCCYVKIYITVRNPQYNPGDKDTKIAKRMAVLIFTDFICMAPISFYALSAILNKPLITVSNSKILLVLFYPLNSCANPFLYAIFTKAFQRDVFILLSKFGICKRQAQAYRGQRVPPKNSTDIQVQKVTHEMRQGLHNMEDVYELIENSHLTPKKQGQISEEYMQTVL
In short: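 TSHR-HEK293 cells were plated and held 18 h at 37C/5% CO2, then given compound plus Ro20-1724 and stimulated with TSH at 1.5 ng/mL final. After 30 min at room temperature, cAMP was detected with cAMP-d2/anti-cAMP-cryptate (1 h) by fluorescence.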

[7] = molecular target: Progesterone receptor (Homo sapiens) (UniProt P06401); assay: qHTS assay to identify small molecule antagonists of the progesterone receptor (PR) signaling pathway (AID 1346795; active means well fitted inhibition curve with a large enough effect in the signal ratio in the repeat runs, not every such curve was filed as active; the % refers to the signal ratio; further: potency means the concentration at half of the fitted maximal effect)
Sequence of Progesterone receptor (Homo sapiens) (P06401 whole entry, looked up): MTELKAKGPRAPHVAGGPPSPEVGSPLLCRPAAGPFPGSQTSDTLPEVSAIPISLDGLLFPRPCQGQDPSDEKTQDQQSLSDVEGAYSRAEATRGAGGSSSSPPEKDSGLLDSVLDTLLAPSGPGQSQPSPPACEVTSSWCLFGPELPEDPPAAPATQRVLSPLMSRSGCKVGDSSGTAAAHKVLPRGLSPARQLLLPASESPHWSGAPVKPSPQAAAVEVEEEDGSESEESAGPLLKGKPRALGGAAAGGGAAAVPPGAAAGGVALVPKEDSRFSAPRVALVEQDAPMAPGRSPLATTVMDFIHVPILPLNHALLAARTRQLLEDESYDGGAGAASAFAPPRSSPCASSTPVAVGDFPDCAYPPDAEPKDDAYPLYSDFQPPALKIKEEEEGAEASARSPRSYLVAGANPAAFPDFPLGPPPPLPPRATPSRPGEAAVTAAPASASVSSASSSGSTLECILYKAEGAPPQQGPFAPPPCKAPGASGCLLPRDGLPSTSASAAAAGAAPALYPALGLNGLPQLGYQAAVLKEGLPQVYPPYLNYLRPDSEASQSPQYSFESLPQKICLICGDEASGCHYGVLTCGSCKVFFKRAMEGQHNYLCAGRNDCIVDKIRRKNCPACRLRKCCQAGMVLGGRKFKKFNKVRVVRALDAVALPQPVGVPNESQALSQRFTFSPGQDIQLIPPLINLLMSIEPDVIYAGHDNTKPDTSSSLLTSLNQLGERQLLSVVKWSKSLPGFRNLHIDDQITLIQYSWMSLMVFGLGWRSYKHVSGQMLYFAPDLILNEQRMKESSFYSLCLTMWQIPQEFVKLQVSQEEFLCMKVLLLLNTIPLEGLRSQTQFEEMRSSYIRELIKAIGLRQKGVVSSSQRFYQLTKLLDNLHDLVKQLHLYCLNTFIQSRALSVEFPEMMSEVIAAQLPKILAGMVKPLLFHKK
In short: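 Antagonist mode with agonist R5020 at 1 nM final and 16 hr incubation at 37C. Reporter was beta-lactamase driven by UAS in HEK293T (PR-UAS-bla), 2% charcoal-stripped serum; signal from LiveBLAzer FRET substrate, 2 hr at room temperature.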

[8] = qHTS assay to identify small molecule antagonists of the progesterone receptor (PR) signaling pathway - cell viability counter screen (AID 1346798); further: nearly all actives have a fitted effect of over 50% in size; further: potency means the concentration at half of the fitted maximal effect
In short: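 Cytotoxicity read as CellTiter-Glo luminescence (30 min, room temperature) in the same wells as the beta-lactamase readout. HEK293T PR-UAS-bla cells in charcoal-stripped 2% FBS received compound and R5020, then 16 h at 37C, 5% CO2.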

[9] = qHTS assay to identify small molecule agonists of the progesterone receptor (PR) signaling pathway - cell viability counter screen (AID 1346799; calls by dose curve; further: nearly all actives have a fitted effect of over 45% in size; further: potency means the concentration at half of the fitted maximal effect)
In short: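 Cytotoxicity measured by CellTiter-Glo luminescence (30 min, RT) in the same wells as the PR beta-lactamase agonist read. Those HEK293T cells had 16 h compound treatment at 37 C in 2% charcoal-stripped FBS medium.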

[10] = qHTS assay to identify small molecule antagonists of the TGF-beta/Smad signaling pathway - cell viability counter screen (AID 1346824); further: nearly all actives have a fitted effect of over 50% in size
In short: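 SBE-bla HEK 293T cells were plated overnight at 37 C, then given compounds in DMSO plus TGF-beta1 (added as 0.25 ng/mL solution) for 5 hr. After the bla read, CellTiter-Glo was added to the same wells and luminescence read after 30 min at room temperature.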

[11] = qHTS assay to identify small molecule agonists of the TGF-beta/Smad signaling pathway - cell viability counter screen (AID 1346829); further: top concentration of the series differs between compounds; nearly all actives have a fitted effect of over 45% in size
In short: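 Tox21 qHTS format: SBE-bla HEK 293T cells treated with DMSO-dissolved compounds for 5 hr; CellTiter-Glo luminescence after 30 min at room temperature.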

[12] = qHTS assay to identify small molecule agonists of the TGF-beta/Smad signaling pathway (AID 1346859; active means well fitted activation curve with a large enough effect in the signal ratio in the repeat runs, not every such curve was filed as active; the % refers to the signal ratio; further: series mostly up to about 77 µM)
In short: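 Fluorescence (ex 405 nm; em 460 and 530 nm) was read 2 h after LiveBLAzer FRET substrate at RT. The preceding compound treatment of overnight-plated SBE-bla HEK293T cells lasted 5 h at 37 C.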

[13] = qHTS assay to identify small molecule agonists of the estrogen receptor alpha (ER-alpha) signaling pathway in the presence of an antagonist - cell viability counter screen (AID 1259386);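 further: cells exposed to compounds for 22 h at 37 °C before the viability read; nearly all actives have a fitted effect of over 30% in size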; further: potency means the concentration at half of the fitted maximal effect
In short: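 In this counter screen, compound effects on VM7Luc4E2 viability were tested in the presence of the antagonist ICI-182,780 at 10.0nM final. Compounds were dosed at 15 concentrations, exposure lasted 22hr, and the CellTiter-Fluor signal was read.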

[14] = molecular target: Progesterone receptor (Homo sapiens) (UniProt P06401); assay: qHTS assay to identify small molecule agonists of the progesterone receptor (PR) signaling pathway (AID 1346784; calls by dose curve; further: nearly all actives have a fitted effect of over 30% in size)
In short: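 Agonist qHTS: compounds pinned onto 3,000 PR-UAS-bla HEK 293T cells per well in charcoal-stripped serum medium, 16hr at 37C, then beta-lactamase activity measured by LiveBLAzer FRET fluorescence after 2 hours at room temperature.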

[15] = molecular target: Estrogen receptor (Homo sapiens) (UniProt P03372); assay: qHTS assay to identify small molecule agonists of the estrogen receptor alpha (ER-alpha) signaling pathway in the presence of an antagonist (AID 1259383; calls by dose curve; further: top concentration of the series differs between compounds; nearly all actives have a fitted effect of over 15% in size)
Sequence of Estrogen receptor (Homo sapiens) (P03372 whole entry, looked up): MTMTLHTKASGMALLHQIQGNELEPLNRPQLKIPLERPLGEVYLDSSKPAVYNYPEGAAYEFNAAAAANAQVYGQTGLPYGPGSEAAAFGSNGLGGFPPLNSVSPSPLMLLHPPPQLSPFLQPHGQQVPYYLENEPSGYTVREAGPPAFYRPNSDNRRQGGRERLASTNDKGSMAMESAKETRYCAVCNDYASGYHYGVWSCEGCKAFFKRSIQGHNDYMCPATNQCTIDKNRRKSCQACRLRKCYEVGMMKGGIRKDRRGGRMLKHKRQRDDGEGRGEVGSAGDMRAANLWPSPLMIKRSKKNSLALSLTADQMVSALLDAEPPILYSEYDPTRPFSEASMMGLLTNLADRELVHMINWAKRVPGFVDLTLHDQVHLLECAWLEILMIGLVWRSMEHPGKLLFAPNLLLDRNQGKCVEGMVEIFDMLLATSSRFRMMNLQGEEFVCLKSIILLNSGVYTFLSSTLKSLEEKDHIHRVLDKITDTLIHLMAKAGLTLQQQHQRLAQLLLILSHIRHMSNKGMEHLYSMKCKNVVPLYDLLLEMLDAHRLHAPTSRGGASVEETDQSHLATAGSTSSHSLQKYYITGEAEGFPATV
In short: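 Readout was ERE-driven luciferase luminescence in VM7Luc4E2 cells, which express full-length ER-alpha endogenously. Compounds were tested at 15 concentrations for 22hr alongside 10.0nM ICI-182,780 (final concentration).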

[16] = molecular target: Thyrotropin-releasing hormone receptor (Homo sapiens) (UniProt P34981); assay: qHTS assay to identify small molecule antagonists of the thyrotropin-releasing hormone receptor (TRHR) signaling pathway (AID 1346877; active means well fitted inhibition curve with a large enough effect in the repeat runs, not every such curve was filed as active; further: potency means the concentration at half of the fitted maximal effect)
Sequence of Thyrotropin-releasing hormone receptor (Homo sapiens) (P34981 whole entry, looked up): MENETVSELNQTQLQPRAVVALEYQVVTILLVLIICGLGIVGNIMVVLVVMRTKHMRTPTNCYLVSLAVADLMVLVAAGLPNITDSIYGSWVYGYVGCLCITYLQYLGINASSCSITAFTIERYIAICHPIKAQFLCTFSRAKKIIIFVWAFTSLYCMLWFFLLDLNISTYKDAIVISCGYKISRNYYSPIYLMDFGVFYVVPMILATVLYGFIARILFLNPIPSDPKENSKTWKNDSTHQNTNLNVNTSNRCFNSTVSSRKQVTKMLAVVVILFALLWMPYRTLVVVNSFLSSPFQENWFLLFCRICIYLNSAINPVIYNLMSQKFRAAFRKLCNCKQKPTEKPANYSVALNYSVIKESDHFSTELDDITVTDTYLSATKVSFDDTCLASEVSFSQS
In short: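 Kinetic fluorescence (3 min, 1 s resolution) following stimulation with TRH at 1 nM final; HEK293 cells bearing human TRHR; 5 min compound preincubation at RT; concentration-response over 15 points, triplicates.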

[17] = qHTS assay to identify small molecule antagonists of the sonic hedgehog signaling (Shh) pathway (AID 1259369; calls by dose curve; further: nearly all actives have a fitted effect of over 45% in size; further: potency means the concentration at half of the fitted maximal effect)
In short: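 Stable Gli1-Luc reporter NIH/3T3 clone; quantitative HTS in stimulated mode with conditioned medium. Luminescence measured after 24hr compound treatment at 37 C.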

[18] = molecular target: Estrogen receptor beta (Homo sapiens) (UniProt Q92731); assay: qHTS assay to identify small molecule agonists of the estrogen receptor beta (ER-beta) signaling pathway (AID 1259377; active means well fitted activation curve with a large enough effect in the signal ratio in the repeat runs, not every such curve was filed as active; the % refers to the signal ratio)
Sequence of Estrogen receptor beta (Homo sapiens) (Q92731 whole entry, looked up): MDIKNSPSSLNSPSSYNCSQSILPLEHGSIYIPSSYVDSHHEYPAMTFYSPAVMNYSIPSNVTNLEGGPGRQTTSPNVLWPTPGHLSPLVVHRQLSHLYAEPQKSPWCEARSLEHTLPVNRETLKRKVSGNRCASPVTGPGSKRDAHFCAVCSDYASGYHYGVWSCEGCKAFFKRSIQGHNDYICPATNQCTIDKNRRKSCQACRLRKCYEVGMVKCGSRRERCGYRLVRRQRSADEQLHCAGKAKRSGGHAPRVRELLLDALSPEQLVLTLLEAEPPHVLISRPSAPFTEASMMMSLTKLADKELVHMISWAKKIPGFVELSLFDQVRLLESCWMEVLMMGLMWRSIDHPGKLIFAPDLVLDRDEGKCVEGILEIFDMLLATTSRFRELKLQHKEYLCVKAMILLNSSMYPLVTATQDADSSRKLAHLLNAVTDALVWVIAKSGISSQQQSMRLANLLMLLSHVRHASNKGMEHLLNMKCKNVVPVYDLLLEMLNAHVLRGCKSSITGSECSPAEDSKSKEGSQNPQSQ
In short: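 Ratiometric beta-lactamase FRET read-out came after 2 h substrate loading at room temperature. It followed 16 h compound treatment at 37C of GripTite HEK293T cells carrying a UAS-bla reporter, plated in 2% charcoal-stripped FBS medium.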

[19] = molecular target: Estrogen receptor beta (Homo sapiens) (UniProt Q92731); assay: qHTS assay to identify small molecule antagonists of the estrogen receptor beta (ER-beta) signaling pathway (AID 1259378; active means well fitted inhibition curve with a large enough effect in the signal ratio in the repeat runs, not every such curve was filed as active; the % refers to the signal ratio)
In short: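 ER-beta-UAS-bla HEK293T (GripTite) cells in 2% charcoal-stripped FBS medium were preincubated 6 hr at 37C, dosed with compound, then stimulated with 1 nM E2 (final) for 16 hr; beta-lactamase reporter read by B/G FRET fluorescence after 2 hr substrate loading.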

[20] = molecular target: Androgen receptor (Homo sapiens) (UniProt P10275); assay: qHTS assay to identify small molecule agonists of the androgen receptor (AR) signaling pathway in the presence of an antagonist (AID 1259381; calls by dose curve; further: nearly all actives have a fitted effect of over 15% in size)
Sequence of Androgen receptor (Homo sapiens) (P10275 whole entry, looked up): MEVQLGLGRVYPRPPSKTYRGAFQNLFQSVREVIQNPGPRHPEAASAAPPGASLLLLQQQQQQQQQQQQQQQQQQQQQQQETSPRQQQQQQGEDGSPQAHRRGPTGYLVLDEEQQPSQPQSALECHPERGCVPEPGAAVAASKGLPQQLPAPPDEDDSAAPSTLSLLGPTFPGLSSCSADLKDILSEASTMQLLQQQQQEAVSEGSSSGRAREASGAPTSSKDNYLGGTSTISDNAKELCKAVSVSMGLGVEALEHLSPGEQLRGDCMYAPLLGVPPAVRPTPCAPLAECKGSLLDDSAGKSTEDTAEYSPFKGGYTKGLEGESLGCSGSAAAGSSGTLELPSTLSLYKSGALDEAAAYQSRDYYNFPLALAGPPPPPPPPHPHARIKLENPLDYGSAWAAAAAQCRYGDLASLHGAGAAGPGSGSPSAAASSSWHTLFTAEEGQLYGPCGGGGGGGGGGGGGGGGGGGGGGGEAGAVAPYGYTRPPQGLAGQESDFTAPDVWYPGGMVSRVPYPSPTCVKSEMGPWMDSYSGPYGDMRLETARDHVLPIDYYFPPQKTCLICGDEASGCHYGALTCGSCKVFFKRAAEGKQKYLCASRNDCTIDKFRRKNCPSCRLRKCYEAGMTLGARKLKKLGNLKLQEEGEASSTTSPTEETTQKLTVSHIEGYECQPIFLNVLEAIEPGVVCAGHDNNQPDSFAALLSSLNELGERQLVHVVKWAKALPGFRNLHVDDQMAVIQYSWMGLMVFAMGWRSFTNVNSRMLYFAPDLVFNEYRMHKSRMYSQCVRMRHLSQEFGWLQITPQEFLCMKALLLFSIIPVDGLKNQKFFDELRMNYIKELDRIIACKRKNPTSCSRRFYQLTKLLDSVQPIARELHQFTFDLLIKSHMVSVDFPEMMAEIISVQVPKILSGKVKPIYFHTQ
In short: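 Reporter-gene luminescence from MDA-kb2 cells exposed 16hr at 37C (0% CO2) to 15-point compound titrations with 3.0uM final nilutamide as AR antagonist.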

Structure (SMILES)	Potency [1]	Potency [2]	Potency [3]	Potency [4]	outcome [5]	Potency [6]	Potency [7]	Potency [8]	Potency [9]	Potency [10]	Potency [11]	outcome [12]	Potency [13]	Potency [14]	Potency [15]	Potency [16]	Potency [17]	Potency [18]	Potency [19]	Potency [20]
CCOS(C)(=O)=O	inactive	inactive	inactive	inactive	inactive	inactive	inactive	inactive	inactive	inactive	inactive	inactive								
O=C(O)C1(c2ccc3c(c2)OC[C@H](Cc2ccc(-c4ccccc4)cc2)[C@H]3O)CCCC1	inactive		27.3 µM (active)		inactive	inactive	48.6 µM (active)			inactive	inactive		inactive	inactive						
C=CC(=O)NCNC(=O)C=C	inactive	inactive		inactive	inactive			inactive			inactive	inactive	inactive	inactive	inactive					
CCOP(=O)(OCC)O/C(=C/Cl)c1ccc(Cl)cc1Cl	inactive		inactive	inactive	inactive		10.9 µM (active)	inactive		inactive				inactive	inactive	inactive				
CCCCN(N=O)C(=N)N[N+](=O)[O-]	inactive	inactive	inactive	inactive	inactive		inactive	inactive	inactive	inactive		inactive	inactive	inactive		inactive				
C=CC(=O)OCC(C)C		inactive	inactive	inactive	inactive	inactive	inactive	inactive	inactive	inactive	inactive	inactive		inactive	inactive		inactive	inactive	inactive	
Clc1cccc2ccccc12	inactive	inactive	inactive		inactive	inactive	inactive	inactive	inactive	inactive	inactive	inactive	inactive	inactive					inactive	
COC(=O)C(C)N(C(=O)Cc1ccccc1)c1c(C)cccc1C (stereo not drawn)	inactive	inactive	61.1 µM (active)		inactive	inactive		inactive		inactive	inactive		inactive	inactive	inactive					inactive
O=[N+]([O-])c1cc(C(F)(F)F)cc([N+](=O)[O-])c1Cl	inactive		54.7 µM (active)		inactive	inactive				inactive		inactive	30.8 µM (active)	inactive	inactive					
CN(N=O)c1ccc([N+](=O)[O-])cc1	inactive		inactive	inactive			inactive	inactive	inactive	inactive	inactive	inactive		inactive	inactive	inactive				
O=C1NCN(c2ccccc2)C12CCN(CCCOc1ccc(F)cc1)CC2	inactive							inactive	inactive	inactive	inactive	inactive		inactive	inactive	6.58 µM (active)				
COc1nn(CSP(=S)(OC)OC)c(=O)s1	inactive	inactive		inactive	inactive	inactive				inactive	inactive	inactive	inactive	inactive	inactive	inactive				
C=CCCl	inactive	inactive	inactive	inactive	inactive	inactive	inactive	inactive	inactive	inactive	inactive		inactive	inactive	inactive	inactive				
Cc1ccc(-c2c(Cl)nc(C#N)n2S(=O)(=O)N(C)C)cc1		48.5 µM (active)		27.3 µM (active)				8.63 µM (active)		inactive	inactive		inactive		inactive		7.69 µM (active)			
Cl/C=C\Cl	inactive	inactive	inactive	inactive	inactive	inactive	inactive	inactive	inactive	inactive			inactive	inactive	inactive	inactive				
CC(C)(OO)c1ccccc1	inactive	inactive	inactive		inactive	inactive	inactive	inactive	inactive	inactive	inactive	inactive	inactive		inactive	inactive				
CC(c1ccc(O)cc1)(c1ccc(O)cc1)c1ccc(O)cc1	inactive						19.3 µM (active)			inactive			inactive		inactive					
CC1CC(CC2CCC(N)C(C)C2)CCC1N (stereo not drawn)	inactive	27.8 µM (active)			inactive	inactive	inactive			inactive	inactive	inactive		inactive	inactive	inactive				inactive
COP(=S)(Oc1cc(Cl)c(Br)cc1Cl)c1ccccc1 (stereo not drawn)	inactive	inactive		inactive	inactive	inactive		inactive		inactive	inactive		inactive		inactive					
C/C(=C\c1ccccc1)[N+](=O)[O-]	inactive	24.3 µM (active)			inactive				68.6 µM (active)	inactive					inactive	inactive				inactive
CCOC(=O)[C@]1(c2ccccc2)Oc2ccccc2[C@@H]1N	inactive			inactive	inactive	inactive		inactive		inactive	inactive	inactive				inactive		inactive		
CC1(C)CCC(Cc2ccc(Cl)cc2)C1(O)Cn1cncn1 (stereo not drawn)	inactive				inactive	inactive	4.33 µM (active)		inactive	inactive	inactive	inactive		inactive	inactive	inactive				
O=C(CBr)OCc1ccccc1	inactive	inactive	inactive	inactive			inactive	inactive		inactive	inactive	inactive	inactive		inactive	inactive			inactive	
